Bioassay records as filed in PubChem.
The list is not random: actives were taken first. Their share in the collection is about 12%.
G9a inh = G9a (human) methyltransferase inhibition; Q96KQ7; G9a H3K9 monomethylation, AlphaScreen, 2 h; Potency, µM (doses to about 102 µM), inactives show top-dose activity, negative = inhibition, most hits filed as inhibitors; 350,000 compounds, 8.8% hits; AID 504332; note: potency is the fitted concentration of half-maximal effect; % is set by controls: 0 for no effect and ±100 for the full control effect; nearly all actives have a fitted effect of over 75% in size
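Step 1: enzyme (final 20 nM) with compound, 15 min RT. Step 2: substrate peptide 500 nM and SAM 20 uM, 2 h RT. Step 3: anti-H3K9me1 antibody and AlphaScreen beads, 10 min, then plate read.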
PLK1 PBD block = blocks phosphopeptide binding to human PLK1 polo-box domain; P53350; Plk1 PBD binding of FITC phosphopeptide, fluorescence polarization; Potency, µM, inactives show max response, negative = inhibition, usual class: inhibitors; 360,000 compounds, 2.8% hits; AID 720504; note: potency is the fitted concentration of half-maximal effect; series mostly up to about 57 µM; % is set by controls: 0 for no effect and ±100 for the full control effect; nearly all actives have a fitted effect of over 65% in size
BAZ2B inh = BAZ2B (human) inhibition; Potency, µM (series often up to 114 µM), without a hit: at the highest dose activity change, negative = inhibition, most hits filed as inhibitors; Q9UIF8; AlphaScreen BAZ2B-H3K14Ac peptide displacement; 360,000 compounds, 4.4% hits; note: potency is the fitted concentration of half-maximal effect; % is set by controls: 0 for no effect and ±100 for the full control effect; nearly all actives have a fitted effect of over 60% in size
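BAZ2B (50 nM) with biotin-H3(5-23)K14Ac peptide (50 nM) in PBS pH 7.4, 0.01% Tween-20, preformed 30 min, then compound 30 min at room temperature; top concentration 110uM. AlphaScreen streptavidin donor/nickel chelate acceptor beads (10 ug/mL final), 20 min dark, signal read.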
JMJD2A Tudor inh = blocks the human JMJD2A Tudor domain; O75164; 390,000 compounds, 4.4% hits; AlphaScreen JMJD2A-Tudor / H3K4me3 peptide binding; Potency, µM (series often up to 114 µM), for the others: at the highest dose activity change, negative = inhibition, most hits filed as inhibitors; note: potency is the fitted concentration of half-maximal effect; % is set by controls: 0 for no effect and ±100 for the full control effect; nearly all actives have a fitted effect of over 50% in size
PI5P4Ka inh = PI5P4K alpha (human) kinase inhibition. P48426. max response, %. 330,000 compounds, 1.2% hits. PI5P4Kalpha enzyme, ADP-Glo luminescence, 60 min; hits give low values. AID 652105; active = max response of -50% or lower; inconclusive = between -30% and -50%; inactive = -30% or higher; note: value at the top dose of about 77 µM; % is set by controls: 0 for no effect and ±100 for the full control effect
Target sequence (P48426 whole entry, looked up): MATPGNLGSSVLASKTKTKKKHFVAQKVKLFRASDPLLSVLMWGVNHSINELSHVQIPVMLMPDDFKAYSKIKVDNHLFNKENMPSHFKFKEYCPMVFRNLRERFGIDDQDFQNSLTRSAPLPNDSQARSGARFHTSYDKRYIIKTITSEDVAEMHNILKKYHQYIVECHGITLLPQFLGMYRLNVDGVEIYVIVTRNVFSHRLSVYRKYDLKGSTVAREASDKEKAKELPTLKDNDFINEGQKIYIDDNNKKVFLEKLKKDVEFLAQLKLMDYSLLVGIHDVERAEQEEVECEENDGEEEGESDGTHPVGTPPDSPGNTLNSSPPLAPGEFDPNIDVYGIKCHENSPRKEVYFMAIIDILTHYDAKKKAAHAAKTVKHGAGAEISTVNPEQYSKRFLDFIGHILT
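Human PI5P4Kalpha with substrate in 0.038 M HEPES pH 7.4, 0.28 mM EGTA, 0.1% CHAPS, 5% DMSO; reaction started with 5 microM ATP (final), 60 min at room temperature. ADP formed read by ADP-Glo luminescence.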
HP1b chromo inh = blocks HP1-beta chromodomain binding to methylated histone tails. Potency, µM (top dose mostly 114 µM), inactives show top-dose activity change, negative = inhibition, hits mostly inhibitors. AlphaScreen HP1-beta / biotin-H3K9me3 peptide binding. P83916. 390,000 compounds, 0.56% hits; note: potency is the fitted concentration of half-maximal effect; nearly all actives have a fitted effect of over 70% in size
Target sequence (P83916 whole entry, looked up): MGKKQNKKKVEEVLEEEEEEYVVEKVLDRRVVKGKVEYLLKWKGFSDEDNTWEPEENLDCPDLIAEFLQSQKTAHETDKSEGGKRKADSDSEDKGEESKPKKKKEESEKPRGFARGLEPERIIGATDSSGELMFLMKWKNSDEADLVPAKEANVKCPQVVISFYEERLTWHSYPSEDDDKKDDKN
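AlphaScreen: HP1-beta (50 nM) preformed 30 min with biotin-H3(1-18)K9me3 peptide (50 nM) in PBS pH 7.4, 0.01% Tween-20. Compound added for 30 min at RT, then streptavidin donor/nickel chelate acceptor beads (10 ug/mL) for 30 min.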
* = called active by the depositor; ? = inconclusive; nt = no result shown; [ ] = another dose, or the depositor's remark. Unless noted, calls come from the whole dose curve; as a rule, active = well fitted curve in the direction sought with a large enough effect; inconclusive = small, poorly fitted or top-dose-only effect, or another doubt; inactive = no such curve, though single readings can be large; an effect the other way counts as inactive or inconclusive.

SMILES	G9a inh	PLK1 PBD block	BAZ2B inh	JMJD2A Tudor inh	PI5P4Ka inh	HP1b chromo inh
O=C(CCS(=O)(=O)Cc1ccccc1)Nc1nncs1	45µM*	-16%	3%	-1%	3	10%
CCCSc1ncnc2[nH]ncc12	nt	-7%	nt	-16%	-1	13%[57 µM]
COc1ccc(S(=O)(=O)NCc2ccccn2)c(C)c1C	nt	5%	12%	10%	2	24%
COc1ccccc1CNCc1cccc(Oc2ccccc2)c1	8.9µM*	-2%	25µM*	40µM*	7	-9%
COC(=O)Nc1nnc(-c2ccncc2)s1	?	27µM*	8%	-34%	nt	?
C/C(CCN1CCc2nc(-c3ccccc3)c(-c3ccccc3)cc2C1)=N\O[C@@H](C)c1cc(-c2c(C)cc(C)cc2C)no1	?	-1%	-26%	-22%	4	27%
O=C(CNc1ccc2c(c1)OCO2)N/N=C\c1ccccc1Cl	?	-10%	50µM*	?	-19	?
CC1CCN(CC2CCN(C(=O)NCc3ccc(F)cc3)CC2)CC1	5%[59 µM]	nt	3%	-9%	nt	17%
O=C(O)CCSc1ncnc2sc(-c3ccccc3)cc12	nt	17µM*	-14%	-19%	-23	33%
Cc1cccc(-n2c(C)n[nH]c2=S)c1	?	-9%	?	10µM*	nt	15%
CC(=O)Nc1ccc(Nc2nc3ccccc3nc2NS(=O)(=O)c2ccccc2)cc1	?	5%	-22%	-19%	-7	16%
CCn1c(SCC(=O)N(C)C2CCS(=O)(=O)C2)nnc1-c1ccccc1 (stereo not drawn)	?	-11%	-9%	-14%	-1	34%
O=[N+]([O-])c1ccc([S+](=O)([O-])N2CCN([S+](=O)([O-])c3ccc4c(c3)OCCO4)CC2)c([N+](=O)[O-])c1	nt	nt	nt	-6%	nt	nt
O=C(c1ccccc1)N1CCN(C(=O)c2cccnc2)CC1	?	-16%	1%	1%	-1	20%
O=C(NCCC1=CCCCC1)c1ccc2c(c1)ncn2-c1ccc(F)c(F)c1	-1%[59 µM]	nt	-3%	-17%	nt	-14%
C[C@H](NC(=O)c1[nH]cnc1C(=O)N[C@H](C)c1ccccc1)c1ccccc1	26%[2.33 µM]	3%	-2%	-35%	-1	24%
CCOc1ccc(C(=O)Nc2cc3c(cc2N2CCCC2)n(CC)c(=O)n3CC)cc1OCC	45µM*	-16%	?	-32%	2	7%
Brc1ccc(C2=Nn3c(nnc3-c3cccnc3)SC2)s1	18%[12.7 µM]	-11%	0%	50µM*	-4	34%
COCC(C)NCc1cccc(OC)c1OC (stereo not drawn)	18µM*	-2%	?	1.8µM*	0	?
Nc1ccccc1NC1=CC(=O)CC(c2ccco2)C1 (stereo not drawn)	10µM*	-3%	-2%	-26%	-11	3%
COc1ccc(CCN(C)C(=O)c2cc(-c3ccccc3)nc3ccccc23)cc1OC	40µM*	0%	?	-9%	-7	25%
NC(Cc1c[nH]c2ccccc12)C(=O)NCc1ccccc1 (stereo not drawn)	nt	2%	20%	-24%	3	27%
Cc1ccccc1NCC(=O)N/N=C/c1c[nH]c2ccccc12	?	30µM*	-17%	?	15	-17%
COc1cc(C(Nc2ccccn2)c2ccc3ccc(C)nc3c2O)cc(OC)c1O (stereo not drawn)	?	2.4µM*	50µM*	50µM*	-58*	?
O=C(CNC(=O)c1ccc(Cl)cc1)OC(C(=O)Nc1cc(C(F)(F)F)ccc1Cl)c1ccccc1 (stereo not drawn)	nt	nt	nt	-8%	nt	nt
SMILES	G9a inh	PLK1 PBD block	BAZ2B inh	JMJD2A Tudor inh	PI5P4Ka inh	HP1b chromo inh
O=[N+]([O-])c1ccc(O)c(Nc2ncnc3ccc(Br)cc23)c1	?	-19%	?	-31%	?	?
COc1ccc(-c2nc(SCC(=O)Nc3cccc(C(C)=O)c3)n[nH]2)cc1	-16%[59 µM]	nt	3%	3%	nt	34%[57 µM]
Cc1cccc(C(=O)NC(=S)NC(C)c2ccccc2)c1 (stereo not drawn)	nt	-4%	nt	-35%	6	20%
COc1ccc2c(c1)O[C@H](c1ccc3c(c1)OCO3)[C@@H](OC(=O)Nc1cc(OC)c(OC)c(OC)c1)C2=O	50µM*	nt	?	nt	nt	nt
CCC(=O)OCC(=O)Nc1cc(C)c(C)cc1[N+](=O)[O-]	-7%[59 µM]	24µM*	?	?	6	-18%
CN(C(=O)COC(=O)CCc1c[nH]c2ccccc12)C(c1ccccc1)c1ccccc1	13µM*	-7%	?	?	10	-3%
CCn1c(C)c(C)c2cc(C(=O)NCCCN3CCCC3)ccc21	56µM*	-1%	-18%[57.1 µM]	50µM*	-3	3%
O=C(COC(=O)c1ccc2c(c1)OCCO2)NCc1ccc(Cl)cc1	nt	-5%	nt	nt	0	nt
CCOC(=O)CC(=O)COc1nc2cc3c(nc2o1)CCCC3	45µM*	-11%	4%	?	-15	40%
COc1ccc(NC(=O)c2cccc(N3C(=O)C4C5C=CC(C5)C4C3=O)c2)c(OC)c1 (stereo not drawn)	1%	-5%	-18%[57.1 µM]	-19%	-4	23%
CC(C)n1cnc2c(N(C)c3ccccc3)nc(N(CCN(C)C)Cc3ccccc3)nc21	?	-15%	32µM*	45µM*	1	?
S=C(Nc1ccc2c(c1)OCCO2)Nc1ccccc1Cl	79µM*	-26%	-18%	-8%	-6	1%
CCOC(=O)Cn1c(S(=O)(=O)Cc2ccccc2)nc2ccccc21	40µM*	-23%	-1%	-8%	-5	27%
CCOc1cccc(C2/C(=C(\O)c3ccc4c(c3)OCCO4)C(=O)C(=O)N2Cc2ccncc2)c1 (stereo not drawn)	-10%	-1%	-16%[57.1 µM]	-14%	1	26%
CCOC(OCC)c1cn(Cc2ccc(C(=O)c3ccccc3)cc2)nn1	nt	1%	-4%	-4%	-1	30%
COC(=O)COc1ccc(Oc2nc(NC(C)(C)C)nc(N(C)C)n2)nn1	6%[59 µM]	nt	2%	-18%	nt	4%
COc1ccc(/C=C/C(=O)Nc2sc(C)c(C)c2C(=O)O)cc1	-31%[59 µM]	nt	-37%	?	nt	13%
CSc1ccc(/C=N/n2c(COc3ccccc3)n[nH]c2=S)cc1	22µM*	34µM*	?	?	-2	?
